Key:
[1] = yeast AGP1-GFP fluorescence change, single-dose – cell-based, flow cytometry, S. cerevisiae, cherry picks, confirmation (AID 2273;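 active = GFP response above 150% of the DMSO level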;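 note: median GFP channel fluorescence over the whole cell population gate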); settings: S. cerevisiae AGP1-GFP strain, 3 h, at 10 µM
[2] = molecular target: Integrin beta-1 (Homo sapiens) + Integrin alpha-4 (Homo sapiens) (UniProt P13612+P05556); experiment: alpha4beta1 integrin LIBS antibody binding reduction – U937 cells, HUTS-21 mAb, flow cytometry, validation set, VLA-4 allosteric modulator project, pilot screen (AID 2674;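 active = inhibition above 50%, about 3 SD of the validation set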;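 note: antibody binding induced by the VLA-4 ligand LDV present at three times its Kd; 0% = LDV ligand with antibody and no compound and 100% = antibody without LDV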); settings: HUTS-21 LIBS mAb binding, at 6.7 µM, hits give high values, binding induced by LDV ligand
[3] = calorie-restriction mimetic ROS inhibitors, yeast – validation compound set, pilot screen (AID 2706;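 active = superoxide response below 65% of plate, a cut near 3 SD across the whole screen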;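 note: yeast exposed to compound for one week at 30 degrees C before staining; 100% = mean of all compound wells on the same plate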); settings: S. cerevisiae aging, superoxide DHE fluorescence; at 10 µM; hits give low values
[4] = molecular target: Beta-adrenergic receptor kinase 1 (Homo sapiens) (UniProt P25098); experiment: GRK2 binders displacing RNA aptamer, biochemical, validation, human GRK2, bead flow cytometry (AID 488806;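 active = aptamer binding inhibition above 30%, about 3 SD of noise from non-fluorescent compounds; inactive = inhibition at or below 30%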); settings: bead-bound GRK2, FAM-aptamer displacement, at 10 µM, hits give high values
[5] = molecular target: Beta-2 adrenergic receptor (Homo sapiens) (UniProt P07550); experiment: agonist-induced loss of surface beta2AR – cell-based, FAP fluorogen, flow cytometry, validation set, pilot screen (AID 504459;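 active = percent response above 42, roughly 3 SD of non-fluorescent test compounds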;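 note: agonist-driven loss of surface beta2AR via internalization measured by FAP dye flow cytometry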); settings: Am2.2-beta2AR cells, at 10 µM, hits give high values
[6] = molecular target: AP-2 complex subunit beta (Homo sapiens) (UniProt P63010); experiment: beta-arrestin/AP2 interaction blockers – biochemical, validation set, GST-AP2 beads, flow cytometry, pilot screen (AID 504541); settings: FITC arrestin peptide, at 10 µM, hits give high values, AP2 beta2 appendage fragment, R879A mutant;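 note: AP2 carries R879A mutation and is captured from E. coli lysate; bead-bound FITC arrestin peptide fluorescence measuring arrestin peptide binding to AP2; 0% = DMSO wells and 100% = excess unlabeled arrestin peptide control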
[7] = cytosolic pH regulators acting via V-ATPase – S. cerevisiae, pHLuorin, HTS validation (AID 504600; in the data active = response above about 15%;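 note: plate controls were DMSO for no effect and reference compound for full effect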); settings: V-ATPase proton transport, at 10 µM, hits give high values
[8] = system: anti-desmoglein-3 scFv antibody binding to human DSG3; experiment: blockers of pathogenic pemphigus antibody–desmoglein-3 binding – biochemical, validation compound set, bead-based, flow cytometry, pilot screen (AID 588368;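 active = binding below the plate cutoff, the plate median minus 3 SD, with a reading above zero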;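 note: signal is the median channel fluorescence of bead-bound GFP antibody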); settings: Protein G beads, DSG3-Fc, scFv-GFP binding, at 10 µM, hits give low values
[9] = Nile Red efflux blockade in pump-expressing yeast – validation compound set, multiplex, phenotypic, pilot screen (AID 588506;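 active = efflux inhibition above 0.42, the validation set average plus 4 SD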;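 note: Nile Red retained in cells so higher fluorescence means more efflux inhibition; 0 = negative control wells and 1 = enniatin B 25 µM full block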); settings: S. cerevisiae pump-expressing triplex, Nile Red efflux flow cytometry; at 10 µM; hits give high values; the pumps come from Candida albicans
[10] = molecular target: ATP-binding cassette sub-family B member 6 (Homo sapiens) (UniProt Q9NP58); experiment: blockers of ABCB6-driven porphyrin uptake – K562-ABCB6 cells, flow cytometry, validation set, pilot screen (AID 588550;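 active = inhibition above the screen-wide mean plus 3 SD, about 51%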;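 note: 0% = DMSO wells and 100% = benzethonium chloride 70 µM positive control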); settings: K562-ABCB6 porphyrin accumulation, 1 h, at 10 µM, hits give high values
[11] = AML differentiation inducers, ER-HoxA9 marrow cells – cell-based, GFP/MAC1 double positive, flow cytometry, validation set, primary screen (AID 588685;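 active = differentiation response of at least 50%, scaled between solvent and reference control, from cells with both markers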;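 note: compound exposure lasts four days before antibody staining and flow analysis; 0% = DMSO wells and 100% = 5 µM fulvestrant positive control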); settings: hits give high values, normalized: vehicle 0, fulvestrant 100

ATP-binding cassette sub-family B member 6 (Homo sapiens), sequence (Q9NP58 whole entry, looked up): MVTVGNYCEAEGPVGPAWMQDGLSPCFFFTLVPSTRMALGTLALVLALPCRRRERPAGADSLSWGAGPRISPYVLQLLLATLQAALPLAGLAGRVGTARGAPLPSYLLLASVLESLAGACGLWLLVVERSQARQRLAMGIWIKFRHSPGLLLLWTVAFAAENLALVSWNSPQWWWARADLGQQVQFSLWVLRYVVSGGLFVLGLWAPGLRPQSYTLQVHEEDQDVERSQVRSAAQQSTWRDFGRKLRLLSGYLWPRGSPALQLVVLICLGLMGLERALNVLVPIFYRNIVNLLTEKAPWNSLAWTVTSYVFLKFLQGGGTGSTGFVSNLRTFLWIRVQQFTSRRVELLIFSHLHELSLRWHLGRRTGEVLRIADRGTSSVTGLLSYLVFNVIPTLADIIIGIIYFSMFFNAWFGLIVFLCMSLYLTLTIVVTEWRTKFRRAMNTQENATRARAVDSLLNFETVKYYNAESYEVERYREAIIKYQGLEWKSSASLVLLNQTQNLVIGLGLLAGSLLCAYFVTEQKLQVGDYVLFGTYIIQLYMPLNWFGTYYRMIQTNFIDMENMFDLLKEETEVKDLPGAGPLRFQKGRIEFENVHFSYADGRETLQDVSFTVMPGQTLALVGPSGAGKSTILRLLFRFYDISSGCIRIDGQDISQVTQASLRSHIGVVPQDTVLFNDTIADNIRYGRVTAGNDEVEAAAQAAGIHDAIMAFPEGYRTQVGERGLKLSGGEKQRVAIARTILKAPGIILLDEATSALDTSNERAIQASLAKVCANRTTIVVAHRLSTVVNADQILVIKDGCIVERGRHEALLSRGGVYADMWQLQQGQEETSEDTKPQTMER
Integrin beta-1 (Homo sapiens) + Integrin alpha-4 (Homo sapiens), sequence (P05556 whole entry, looked up): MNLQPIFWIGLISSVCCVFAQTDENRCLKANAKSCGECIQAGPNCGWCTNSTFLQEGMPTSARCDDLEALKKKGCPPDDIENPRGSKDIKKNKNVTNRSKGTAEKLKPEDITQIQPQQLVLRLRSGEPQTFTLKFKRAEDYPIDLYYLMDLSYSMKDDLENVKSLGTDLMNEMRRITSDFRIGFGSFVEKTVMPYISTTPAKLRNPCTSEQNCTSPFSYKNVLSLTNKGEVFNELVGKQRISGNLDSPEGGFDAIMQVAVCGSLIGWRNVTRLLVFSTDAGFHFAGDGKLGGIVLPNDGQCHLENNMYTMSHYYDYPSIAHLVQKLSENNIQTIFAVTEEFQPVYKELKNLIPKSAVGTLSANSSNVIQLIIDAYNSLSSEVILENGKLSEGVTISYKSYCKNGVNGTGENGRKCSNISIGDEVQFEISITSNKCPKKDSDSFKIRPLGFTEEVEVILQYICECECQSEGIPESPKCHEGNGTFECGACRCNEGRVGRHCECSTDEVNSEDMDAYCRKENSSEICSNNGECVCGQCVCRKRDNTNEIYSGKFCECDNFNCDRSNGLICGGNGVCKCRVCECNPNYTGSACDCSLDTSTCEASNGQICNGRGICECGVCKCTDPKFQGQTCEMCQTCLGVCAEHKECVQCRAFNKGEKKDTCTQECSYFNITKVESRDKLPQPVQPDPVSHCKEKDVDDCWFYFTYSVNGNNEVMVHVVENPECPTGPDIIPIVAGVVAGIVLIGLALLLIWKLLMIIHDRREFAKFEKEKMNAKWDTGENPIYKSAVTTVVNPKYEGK
Integrin beta-1 (Homo sapiens) + Integrin alpha-4 (Homo sapiens), sequence (P13612 whole entry, looked up): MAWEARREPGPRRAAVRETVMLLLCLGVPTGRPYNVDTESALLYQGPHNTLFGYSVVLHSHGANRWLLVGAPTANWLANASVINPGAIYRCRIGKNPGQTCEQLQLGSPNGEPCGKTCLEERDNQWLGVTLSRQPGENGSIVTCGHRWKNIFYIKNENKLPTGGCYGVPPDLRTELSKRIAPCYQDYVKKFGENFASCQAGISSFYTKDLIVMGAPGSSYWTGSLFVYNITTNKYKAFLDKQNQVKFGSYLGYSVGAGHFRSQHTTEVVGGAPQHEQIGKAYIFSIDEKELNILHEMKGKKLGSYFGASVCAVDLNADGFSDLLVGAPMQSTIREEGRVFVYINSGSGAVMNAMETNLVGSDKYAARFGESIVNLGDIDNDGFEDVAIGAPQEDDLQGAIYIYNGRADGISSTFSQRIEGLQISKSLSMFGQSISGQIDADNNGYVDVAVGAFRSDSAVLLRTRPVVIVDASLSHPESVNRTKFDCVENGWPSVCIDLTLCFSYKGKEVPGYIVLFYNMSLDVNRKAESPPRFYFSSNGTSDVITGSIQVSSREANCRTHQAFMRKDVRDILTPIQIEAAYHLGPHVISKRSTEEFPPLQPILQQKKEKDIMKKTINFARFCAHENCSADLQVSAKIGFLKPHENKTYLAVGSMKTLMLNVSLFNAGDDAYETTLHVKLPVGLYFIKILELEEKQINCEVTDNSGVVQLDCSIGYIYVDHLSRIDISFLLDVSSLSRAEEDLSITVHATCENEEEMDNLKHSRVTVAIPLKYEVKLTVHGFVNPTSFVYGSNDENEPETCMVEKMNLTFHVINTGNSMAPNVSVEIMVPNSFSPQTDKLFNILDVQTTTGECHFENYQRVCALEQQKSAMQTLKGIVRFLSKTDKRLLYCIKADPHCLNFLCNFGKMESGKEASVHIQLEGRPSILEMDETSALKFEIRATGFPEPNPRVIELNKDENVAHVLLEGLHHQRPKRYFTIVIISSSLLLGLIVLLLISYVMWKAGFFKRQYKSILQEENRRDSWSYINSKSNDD
Beta-2 adrenergic receptor (Homo sapiens), sequence (P07550 whole entry, looked up, the tested form may be a part): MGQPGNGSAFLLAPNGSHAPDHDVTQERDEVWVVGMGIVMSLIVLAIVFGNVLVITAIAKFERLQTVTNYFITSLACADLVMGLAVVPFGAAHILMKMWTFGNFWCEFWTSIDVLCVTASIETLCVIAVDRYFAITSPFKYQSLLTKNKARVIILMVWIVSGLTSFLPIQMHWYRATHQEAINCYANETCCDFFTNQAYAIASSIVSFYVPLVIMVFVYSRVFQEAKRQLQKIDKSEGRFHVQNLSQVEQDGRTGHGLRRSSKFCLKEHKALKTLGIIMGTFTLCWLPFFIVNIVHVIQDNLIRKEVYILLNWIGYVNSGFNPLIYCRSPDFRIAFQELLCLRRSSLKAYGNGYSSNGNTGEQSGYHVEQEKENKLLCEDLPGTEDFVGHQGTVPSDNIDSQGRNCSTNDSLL
Beta-adrenergic receptor kinase 1 (Homo sapiens), sequence (P25098 whole entry, looked up): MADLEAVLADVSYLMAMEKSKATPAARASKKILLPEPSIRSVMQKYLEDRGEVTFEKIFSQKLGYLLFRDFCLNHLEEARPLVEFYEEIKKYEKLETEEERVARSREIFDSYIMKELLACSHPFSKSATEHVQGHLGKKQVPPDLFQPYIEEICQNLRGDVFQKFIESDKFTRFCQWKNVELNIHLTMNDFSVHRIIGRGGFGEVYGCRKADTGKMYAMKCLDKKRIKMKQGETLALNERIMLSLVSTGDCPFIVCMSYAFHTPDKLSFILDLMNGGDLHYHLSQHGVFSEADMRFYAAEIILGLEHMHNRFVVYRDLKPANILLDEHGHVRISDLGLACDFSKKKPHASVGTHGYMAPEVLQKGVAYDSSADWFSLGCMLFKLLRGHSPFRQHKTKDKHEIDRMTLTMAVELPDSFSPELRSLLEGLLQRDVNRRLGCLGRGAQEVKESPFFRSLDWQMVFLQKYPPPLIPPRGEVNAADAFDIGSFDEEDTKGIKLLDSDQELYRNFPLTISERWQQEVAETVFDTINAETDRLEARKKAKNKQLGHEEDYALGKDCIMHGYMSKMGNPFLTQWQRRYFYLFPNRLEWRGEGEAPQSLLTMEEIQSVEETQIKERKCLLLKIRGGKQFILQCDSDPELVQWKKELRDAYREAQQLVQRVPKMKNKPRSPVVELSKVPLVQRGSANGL
AP-2 complex subunit beta (Homo sapiens), sequence (P63010 whole entry, looked up, the tested form may be a part, one chain of several): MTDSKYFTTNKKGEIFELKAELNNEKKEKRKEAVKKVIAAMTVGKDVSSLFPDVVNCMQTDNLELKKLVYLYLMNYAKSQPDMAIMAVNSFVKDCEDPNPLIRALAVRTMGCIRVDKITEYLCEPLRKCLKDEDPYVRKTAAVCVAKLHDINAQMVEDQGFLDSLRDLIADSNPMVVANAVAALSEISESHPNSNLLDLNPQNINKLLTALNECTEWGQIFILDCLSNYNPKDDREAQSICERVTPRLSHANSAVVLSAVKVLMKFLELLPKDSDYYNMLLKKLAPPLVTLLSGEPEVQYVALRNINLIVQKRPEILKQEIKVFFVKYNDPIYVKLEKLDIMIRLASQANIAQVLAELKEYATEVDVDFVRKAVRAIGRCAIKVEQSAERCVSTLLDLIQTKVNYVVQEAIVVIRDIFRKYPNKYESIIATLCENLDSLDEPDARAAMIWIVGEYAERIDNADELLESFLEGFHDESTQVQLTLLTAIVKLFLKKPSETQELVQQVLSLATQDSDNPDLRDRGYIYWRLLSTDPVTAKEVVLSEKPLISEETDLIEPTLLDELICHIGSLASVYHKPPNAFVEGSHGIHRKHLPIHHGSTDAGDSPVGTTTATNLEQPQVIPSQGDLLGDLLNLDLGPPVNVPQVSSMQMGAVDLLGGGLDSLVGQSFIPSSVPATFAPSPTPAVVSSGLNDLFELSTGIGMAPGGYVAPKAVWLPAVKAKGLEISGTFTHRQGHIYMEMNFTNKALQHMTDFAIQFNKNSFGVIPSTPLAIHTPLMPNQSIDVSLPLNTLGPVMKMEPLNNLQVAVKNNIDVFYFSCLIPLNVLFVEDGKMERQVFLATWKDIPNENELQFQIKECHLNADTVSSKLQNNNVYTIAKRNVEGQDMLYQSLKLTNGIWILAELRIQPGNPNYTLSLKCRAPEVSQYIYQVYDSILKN

CC(=O)[C@@]1(O)CC[C@H]2[C@@H]3C[C@H](C)C4=CC(=O)CC[C@]4(C)[C@H]3CC[C@@]21C
inactive: GFP response, % of DMSO [1] 93.3% | inhibition [2] 11.3% | superoxide response (% of plate) [3] 97% | aptamer binding inhibition [4] 4% | response [5] 4.79% | inhibition [6] -6.18% | response [7] 1.54% | binding (% of control) [8] 102% | efflux inhibition (fraction of control) [9] -0.46 | inhibition [10] 13% | differentiation response [11] -9.01%

O=C(/C=C/c1ccccc1)c1ccccc1
inactive: GFP response, % of DMSO [1] 99.7% | inhibition [2] 2.58% | superoxide response (% of plate) [3] 92.2% | aptamer binding inhibition [4] 4% | response [5] 5.66% | inhibition [6] -4.66% | response [7] -0.45% | binding (% of control) [8] 107% | efflux inhibition (fraction of control) [9] -0.31 | inhibition [10] 14% | differentiation response [11] 9.83%

C[C@]12CCC(=O)C=C1[C@H](O)C[C@@H]1[C@@H]2[C@@H](O)C[C@@]2(C)[C@H]1CC[C@]2(O)C(=O)CO
inactive: GFP response, % of DMSO [1] 98.9% | inhibition [2] -10.5% | superoxide response (% of plate) [3] 98.9% | aptamer binding inhibition [4] 2% | response [5] 6.38% | inhibition [6] -21.5% | response [7] 1.8% | binding (% of control) [8] 104% | efflux inhibition (fraction of control) [9] -0.05 | inhibition [10] 3% | differentiation response [11] 5.67%

O=c1cnn([C@@H]2O[C@H](CO)[C@@H](O)[C@H]2O)c(=O)[nH]1
inactive: GFP response, % of DMSO [1] 89.9% | inhibition [2] 13.4% | superoxide response (% of plate) [3] 124% | aptamer binding inhibition [4] 1% | response [5] -10.1% | inhibition [6] -3.47% | response [7] -1.24% | binding (% of control) [8] 107% | efflux inhibition (fraction of control) [9] -0.04 | inhibition [10] 0% | differentiation response [11] 1.91%
